# Results filed as inconclusive are left out. Entries that show only a call come without a potency. The source made the active and inactive calls. Calls come from the whole dose curve; as a rule, active = well fitted inhibition curve with a large enough effect; inconclusive = small, poorly fitted or top-dose-only effect; inactive = flat fitted curve, though single readings scatter.
# Tested on: CP203
# Test: qHTS profiling for inhibitors of Plasmodium falciparum proliferation (AID 504749); note: nearly all actives have a fitted effect of over 60% in size
# Conditions: P. falciparum in erythrocytes, SYBR Green DNA, 72 h; series mostly up to 28.7 µM
# From the text: NIH National Institute of Allergy and Infectious Diseases [NIAID] NIH Chemical Genomics Center [NCGC] MLPCN Grant: None Assay Provider: Xinzhuan Su, NIAID NCGC Assay Overview: Plasmodium falciparum is a virulent malarial parasite that kills 1-2 million people worldwide each year. Transmitted by mosquitoes, the sporozoite form of the parasite enters the blood stream to infect hepatocytes, where they become merozoites that infect red blood cells (erythrocytes). Within erythrocytes, merozoites begin a […] cycle of growth and division, after which the parasite is released to infect new red blood cells. Gametocytes, which form within erythrocytes as well, circulate in the bloodstream and are ingested by the mosquito, thereby completing the life cycle. To profile malarial isolates for differential chemical responses and to identify inhibitors of malarial growth, an assay that measures P. falciparum growth and replication within erythrocytes was employed. This assay uses a DNA binding fluorescent dye (SYBR Green) to detect parasite DNA following cell lysis. Because mature erythrocytes lack DNA, only Plasmodium-derived DNA is detected.
# NCGC Assay Protocol Summary: The SYBR Green viability assay was adapted from a method described previously (Plouffe et al., 2008). For screening 3 ul culture medium was dispensed into 1536 well black clear bottom plates (Aurora Biotechnologies) using a Multidrop Combi (Thermo Fisher Scientific Inc.), 23 nL compounds in DMSO were added by a pin tool (Kalypsys), and 5 ul of erythrocytes infected with P. falciparum (0.3% parasitemia, 2.5% hematocrit final concentration) were added. The plates were incubated at 37 C in a humidified incubator in 5% CO2 for 72 h, and 2 ul lysis buffer (20 mM Tris HCl, 10 mM EDTA, 0.16% saponin, 1.6% triton X, 10X SYBR Green I supplied as 10,000X […] by Invitrogen) was added to each well. The plates were mixed for 25 sec with gentle shaking and incubated overnight at room temperature in the dark. The following morning, fluorescence intensity at 485(14) nm excitation and 535(25) nm emission wavelengths was measured on an EnVision (Perkin Elmer) plate reader. Plate reads were normalized relative to the control inhibitor (0.29 uM artemisinin) and vehicle (DMSO) wells present on each plate and then corrected by an algorithm using vehicle-only control plates at the beginning and end of the compound plate stack.
# Potency is the fitted concentration of half-maximal effect.
row,Structure (SMILES),Potency
1,COc1cc(OC)c(C(=O)CCCN2CCCC2)c(OC)c1,inactive
2,O=C(CS(=O)Cc1ccco1)NCC=CCOc1cc(CN2CCCCC2)ccn1 (stereo not given),inactive
3,Cc1ccc(C)c(OCCCC(C)(C)C(=O)O)c1,inactive
4,O=C(O)CCNC(=O)c1ccc(N=Nc2ccc(O)c(C(=O)O)c2)cc1,inactive
5,Cc1nc2n(c(=O)c1CCN1CCC(c3noc4cc(F)ccc34)CC1)CCCC2,inactive
6,Nc1ccc(S(N)(=O)=O)cc1,inactive
7,COCCCOc1ccnc(CS(=O)c2nc3ccccc3[nH]2)c1C (stereo not given),inactive
8,CCCCN(CCCC)CCC(O)c1cc2c(Cl)cc(Cl)cc2c2cc(C(F)(F)F)ccc12 (stereo not given),0.0228 µM (active)
9,Cc1ncc([N+](=O)[O-])n1CC(C)O (stereo not given),inactive
10,O=C(O)c1cc(=O)c2c(OCC(O)COc3cccc4oc(C(=O)O)cc(=O)c34)cccc2o1,inactive
11,CCCCCCCCCCCCCCCCCCCCCCO,inactive
12,Cc1cccc(C)c1OCC(=O)N[C@@H](Cc1ccccc1)[C@@H](O)C[C@H](Cc1ccccc1)NC(=O)[C@H](C(C)C)N1CCCNC1=O,6.01 µM (active)
13,CN(C)CCc1c[nH]c2ccc(Cn3cncn3)cc12,inactive
14,CC(C)[C@H](N)C(=O)OCCOCn1cnc2c(=O)[nH]c(N)nc21,inactive
15,CC1(C)NC(=O)N(c2ccc([N+](=O)[O-])c(C(F)(F)F)c2)C1=O,inactive
16,C[C@]12CCC(=O)C=C1CC[C@@H]1[C@H]2[C@@H](O)C[C@@]2(C)[C@H]1CC[C@]2(O)C(=O)CO,inactive
17,CNC[C@@H](O)[C@@H](O)[C@H](O)[C@H](O)CO,inactive
18,CC(C)c1ccc2oc3nc(N)c(C(=O)O)cc3c(=O)c2c1,inactive
19,COC1=C(OC)C(=O)C(CCCCCCCCCCO)=C(C)C1=O,inactive
20,CN(C)C(=O)COC(=O)Cc1ccc(OC(=O)c2ccc(N=C(N)N)cc2)cc1,inactive

row,Structure (SMILES),Potency
1,O=C(O)c1cccc(-c2noc(-c3ccccc3F)n2)c1,inactive
2,N[C@@H](Cc1cc(I)c(Oc2cc(I)c(O)c(I)c2)c(I)c1)C(=O)O,inactive
3,C[C@H](Cn1cnc2c(N)ncnc21)OCP(=O)(O)O,inactive
4,Clc1ccc(C(Cn2ccnc2)OCc2ccsc2Cl)c(Cl)c1 (stereo not given),4.78 µM (active)
5,Nc1cc(C(Cl)=C(Cl)Cl)c(S(N)(=O)=O)cc1S(N)(=O)=O,inactive
6,Cc1cc(=O)oc2cc(O)ccc12,inactive
7,O=c1oc2cc(O)ccc2s1,inactive
8,C[Se]CCC(N)C(=O)O (stereo not given),inactive
9,CCc1nc(N)nc(N)c1-c1ccc(Cl)cc1,inactive
10,O=C(NCCO[N+](=O)[O-])c1cccnc1,inactive
11,Cc1c(OCC(F)(F)F)ccnc1CS(=O)c1nc2ccccc2[nH]1 (stereo not given),inactive
12,CCCCc1ccc2nc(NC(=O)OC)[nH]c2c1,inactive
13,Cc1cc2cc3c(C)cc(=O)oc3c(C)c2o1,inactive
14,CCC1=C(C)CN(C(=O)NCCc2ccc(S(=O)(=O)NC(=O)NC3CCC(C)CC3)cc2)C1=O (stereo not given),inactive
15,CCCc1cc(=O)[nH]c(=S)[nH]1,inactive
16,COc1ccc(C2(C#N)CCC(C(=O)O)CC2)cc1OC1CCCC1 (stereo not given),inactive
17,c1ccc2[nH]c(-c3cscn3)nc2c1,inactive
18,CN(C)c1ccc2nc3ccc(=[N+](C)C)cc-3sc2c1,0.0338 µM (active)
19,Cc1c(C(=O)NN2CCCCC2)nn(-c2ccc(Cl)cc2Cl)c1-c1ccc(Cl)cc1,13.5 µM (active)
20,CCOc1cc(CC(=O)N[C@@H](CC(C)C)c2ccccc2N2CCCCC2)ccc1C(=O)O,inactive

# From PubChem BioAssay (NCATS)
